From PubChem BioAssay
rCAG binder: r(CAG) repeat RNA binding; TO-PRO-1 dye displacement fluorescence; inhibition, % at 3 µM; 1.3% of 370,000 active; AID 651821;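 active = inhibition above the plate cutoff, the mean of all test compounds on that plate plus 3 SD, cut at about 35% in these data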;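 also: 0% = DMSO alone and 100% = 100 µM mitoxantrone as full dye displacement; higher means more dye released from RNA so lower well fluorescence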
MsrA act: bovine methionine sulfoxide reductase A activation. purified bovine MsrA, absorbance read-out. activation, % at 10.6 µM. 0.3% of 360,000 active; in the data active = activation above about 7.5%;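 also: 0% = vehicle and 100% = reference activator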
MsrA inhibitor: bovine MsrA inhibition; AID 651718; purified bovine MsrA, absorbance read-out; inhibition, % at 15.5 µM; 0.75% of 360,000 active; in the data active = inhibition above about 4.5%;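 also: 0% = vehicle wells with enzyme and 100% = reference inhibitor wells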
NadD inh: inhibitors of Staphylococcus aureus NadD; purified NadD enzyme, colorimetric absorbance read-out; inhibition, % at 20 µM; 0.78% of 360,000 active; AID 602399; in the data active = inhibition above about 26%
* hit, by the source's call; x = no result given. Rows were chosen to be rich in hits. Some 2.7% of all compounds tested hit in one or more screens of this group.

SMILES	rCAG binder	MsrA act	MsrA inhibitor	NadD inh
CS(=O)(=O)N1CCN=C1SCc1ccc([N+](=O)[O-])cc1	-5	-3	0	-6
O=C(N/N=C/c1cc(Cl)cc([N+](=O)[O-])c1O)NC12CC3CC(CC(C3)C1)C2	10	0	-1	40*
CCOc1ccc(-c2nn(-c3ccccc3)cc2/C=C2\SC(N)=NC2=O)cc1C	6	-11	-1	32*
COc1ccc(/C=C/C(=O)NC(=S)Nc2cc([N+](=O)[O-])ccc2O)cc1OC	52*	-4	1	6
Cc1c(Cc2ccccc2)sc(/N=C/c2c(O)ccc3ccccc23)c1C(N)=O	x	-1	x	36*
O=C(O)CCNc1cc(N2CCN(C(=O)c3ccco3)CC2)c2noc3c2c1C(=O)c1ccccc1-3	68*	-1	0	28
O=[N+]([O-])c1ccc2[nH]c(=S)sc2c1	4	9.6*	1	15
COc1ccccc1-n1ccnc(SCC(=O)NCCc2ccccc2)c1=O	-5	-2	2	1
O=C(O)c1cccc(Nc2cc(Cl)c3nonc3c2[N+](=O)[O-])c1	4	-7	4.6*	-2
O=C(Nc1nc(-c2ccc(F)c(F)c2)cs1)C1=COCCO1	-1	-3	0	-8
Cc1nc2c(C)cccn2c(=O)c1NC(=O)COc1ccccc1	-4	-2	3	0
CCc1nnc(NC(=O)c2ccc(Cl)c(S(=O)(=O)N3CCc4ccccc43)c2)s1	27	-7	1	27
CC(C)(C)c1ccc(S(=O)(=O)/N=C2\C=C(NS(=O)(=O)c3ccccc3)C(=O)c3ccccc32)cc1	59*	0	0	40*
Cc1ccc(NS(=O)(=O)c2cc([N+](=O)[O-])ccc2NNC(=S)Nc2cccc(Cl)c2)c(C)c1	x	-6	x	46*
CCCCC1(C)OC(=O)C(=Cc2ccc(N(CC)CC)cc2)C(=O)O1 (centres undefined)	8	-5	5.2*	14
COc1cccc2c1C(=O)c1c(O)c3c(c(O)c1C2=O)C[C@@](O)(C(=O)CO)C[C@@H]3OC1CC(N)C(O)C(C)O1 (some centres undefined)	10	-2	0	53*
CC(C)(O[C@@H]1O[C@H](CO)[C@@H](O)[C@H](O)[C@H]1O)[C@@H]1CC=C(C(=O)O)CC1	0	-1	0	-1
CCN1/C(=C/c2ccc3cc(C)ccc3[n+]2CC)Sc2ccc3sccc3c21	x	0	x	44*
CC(=O)c1ccc2c(c1)C1C=CCC1C(c1ccc(S(=O)(=O)N3CCOCC3)cc1)N2 (centres undefined)	31	-2	1	29
Cc1cccc(N=Nc2c(N)n[nH]c2-c2ccc(Cl)cc2)c1	40*	-1	0	-4
Cc1[nH]n(-c2ccc([N+](=O)[O-])cc2)c(=O)c1C=NCCN1CCN(C(=O)c2ccccc2)CC1	6	-3	4.8*	-6
COC(=O)c1c(C)oc2ccc(N(C(C)=O)S(=O)(=O)c3ccccc3)cc12	1	-10	2	-8
CN(C)c1ccc(C=Nc2ccccc2C(N)=O)cc1	0	-4	5.6*	0
CCC1=NN2C(=N)/C(=C/c3ccc(OS(=O)(=O)c4ccccc4)cc3)C(=O)N=C2S1	x	2	x	34*
CCOC(=O)c1cc(-c2ccc(/C=N\n3cnnc3)o2)ccc1Cl	1	-6	5.6*	-4
SMILES	rCAG binder	MsrA act	MsrA inhibitor	NadD inh
O=C1NC(=O)C(=CC=Cc2ccccc2)S1	5	-7	4.6*	2
Cc1ccc(-c2cc(C(F)F)nc(NCc3cccs3)n2)cc1	0	-5	1	12
O=C(Nc1sc2c(c1C(=O)O)CCCC2)c1cccc(Cl)c1	84*	4	2	-9
N#Cc1c(C(F)(F)F)cc(-c2ccccc2Cl)[nH]c1=O	37*	0	3	-1
CN1C(=O)/C(=C/c2ccccc2OCc2ccccc2F)NC1=S	3	-7	-2	1
CCC(C)[C@@H](C(=O)OC)N(Cc1cn(Cc2ccccc2)nn1)S(=O)(=O)c1ccccc1Br (some centres undefined)	-1	x	x	x
Cc1ccc(C)c(N(C)C(=O)c2ccc3c(=O)n4c(nc3c2)CCCCC4)c1	-7	2	0	-3
CCOc1ccc(NC(=O)Nc2nc3ccc(S(C)(=O)=O)cc3s2)cc1	39*	0	0	-1
Cc1nn(-c2ccccc2)c2sc(C(=O)O)cc12	4	-8	0	-2
CC(C)c1ccc(NC(=O)C2(C)Cc3c(-c4ccc5c(c4)OCO5)ccnc3O2)cc1 (centres undefined)	6	-2	-1	7
COc1ccc(S(=O)(=O)c2c(N)n(Cc3ccco3)c3nc4ccccc4nc23)cc1	29	-1	2	34*
